Experimental data as given in PubChem BioAssay (Tox21).
Records with an inconclusive call do not appear. Calls of active or inactive are those of the source. Calls follow the shape of the dose curve; as a rule, active = well fitted curve in the direction sought with a large enough effect in the repeat runs; inconclusive = weak or mixed curves; inactive = no such curve, though single readings can be large; an effect the other way counts as inactive or inconclusive.

Legend:
[1] = Caspase-3/7 induction in HepG2 cells by small molecules, qHTS assay (AID 1346978); also: nearly all actives have a fitted effect of over 15% in size
Summary of the method: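 Wild-type HepG2 cells (2,000/well) were settled 5 h at 37 C, 5% CO2, then exposed to compounds in DMSO for 17 h. Caspase-3/7 activity was read by luminescence 30 min after adding Caspase-Glo 3/7 reagent at room temperature.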

[2] = Caspase-3/7 induction in CHO-K1 cells by small molecules, qHTS cell viability counter screen (AID 1346979); also: nearly all actives have a fitted effect of over 35% in size
Summary of the method: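 Cytotoxicity counter screen: CellTiter-Fluor added to compound-treated wild-type CHO-K1 cells at 16 h (37C, 5% CO2), fluorescence measured 1 h later; same wells as caspase-3/7 measurement.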

[3] = Caspase-3/7 induction in CHO-K1 cells by small molecules, qHTS assay (AID 1346980); also: nearly all actives have a fitted effect of over 15% in size
Summary of the method: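 Wild-type cells were seeded at 1,500 per well and settled 5 hr at 37 C, 5% CO2, then exposed to DMSO-dissolved compounds for 17 hr. Caspase-Glo 3/7 reagent was added, and luminescence was read after 30min at room temperature.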

[4] = Caspase-3/7 induction in HepG2 cells by small molecules, qHTS cell viability counter screen (AID 1346981); also: series mostly up to about 92 µM; nearly all actives have a fitted effect of over 30% in size
Summary of the method: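 Treatment of HepG2 cells with DMSO-delivered compounds ran 16 hr at 37 C following a 5-hr pre-incubation of 2,000 cells/well. CellTiter-Fluor fluorescence, read after 1 hr, served as the viability measure in a qHTS format.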

[5] = target: Nuclear receptor subfamily 1 group I member 2 (Homo sapiens) (UniProt O75469); assay: Human pregnane X receptor (PXR) small molecule agonists, qHTS assay (AID 1346982); also: nearly all actives have a fitted effect of over 35% in size; also: potency is read from the fitted curve at half-maximal effect
Chain of Nuclear receptor subfamily 1 group I member 2 (Homo sapiens) (O75469 whole entry, looked up): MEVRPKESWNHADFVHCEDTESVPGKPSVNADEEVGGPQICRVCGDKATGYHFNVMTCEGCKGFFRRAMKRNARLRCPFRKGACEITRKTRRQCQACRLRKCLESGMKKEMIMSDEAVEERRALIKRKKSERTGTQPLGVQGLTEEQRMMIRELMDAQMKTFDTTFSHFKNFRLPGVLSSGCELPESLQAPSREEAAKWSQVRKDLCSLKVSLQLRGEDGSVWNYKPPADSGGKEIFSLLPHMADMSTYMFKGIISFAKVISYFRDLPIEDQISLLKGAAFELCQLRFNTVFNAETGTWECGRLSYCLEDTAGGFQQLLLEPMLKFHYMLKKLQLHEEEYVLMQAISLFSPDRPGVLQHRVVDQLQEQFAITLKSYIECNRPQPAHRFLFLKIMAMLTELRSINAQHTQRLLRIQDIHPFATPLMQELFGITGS
Summary of the method: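 Stable HepG2 line reporting PXR-mediated CYP3A4 expression via luciferase. Treatment: 24 hr with compounds in DMSO at 37 C. Detection: ONE-Glo luminescence.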

[6] = target: Cytochrome P450 2C19 (Homo sapiens) (UniProt P33261); assay: Cytochrome P450 Family 2 Subfamily C Member 19 (CYP2C19) small molecule antagonists: luciferase reporter qHTS assay (AID 1671197); also: nearly all actives have a fitted effect of over 65% in size; also: potency is read from the fitted curve at half-maximal effect; as to activity change, negative = inhibition: series mostly up to about 120 µM
Chain of Cytochrome P450 2C19 (Homo sapiens) (P33261 whole entry, looked up): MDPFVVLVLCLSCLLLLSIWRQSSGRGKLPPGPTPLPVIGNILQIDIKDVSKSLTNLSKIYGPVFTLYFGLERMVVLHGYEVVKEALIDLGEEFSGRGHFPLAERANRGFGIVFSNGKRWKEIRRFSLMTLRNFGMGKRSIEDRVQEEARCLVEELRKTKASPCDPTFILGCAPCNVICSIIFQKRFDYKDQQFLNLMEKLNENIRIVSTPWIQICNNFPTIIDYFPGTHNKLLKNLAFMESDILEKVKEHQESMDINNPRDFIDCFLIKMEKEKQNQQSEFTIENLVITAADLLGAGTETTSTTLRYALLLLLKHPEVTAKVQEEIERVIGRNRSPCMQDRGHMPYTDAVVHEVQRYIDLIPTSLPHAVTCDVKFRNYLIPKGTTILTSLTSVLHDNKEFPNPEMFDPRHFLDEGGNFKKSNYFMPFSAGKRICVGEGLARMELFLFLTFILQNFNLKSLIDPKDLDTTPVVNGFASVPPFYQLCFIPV
Summary of the method: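 P450-Glo CYP2C19 system: enzyme-substrate mix with compound 10 min at room temperature, then NADPH regeneration solution, 1 h at 37C. Proluciferin-to-luciferin conversion detected by luminescence after 20 min with detection reagent; ketoconazole as positive control.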

[7] = target: Cytochrome P450 2C9 (Homo sapiens) (UniProt P11712); assay: Cytochrome P450 Family 2 Subfamily C Member 9 (CYP2C9) small molecule antagonists: luciferase reporter qHTS assay (AID 1671198); also: nearly all actives have a fitted effect of over 50% in size; also: potency is read from the fitted curve at half-maximal effect; as to activity change, negative = inhibition: series mostly up to about 120 µM
Chain of Cytochrome P450 2C9 (Homo sapiens) (P11712 whole entry, looked up): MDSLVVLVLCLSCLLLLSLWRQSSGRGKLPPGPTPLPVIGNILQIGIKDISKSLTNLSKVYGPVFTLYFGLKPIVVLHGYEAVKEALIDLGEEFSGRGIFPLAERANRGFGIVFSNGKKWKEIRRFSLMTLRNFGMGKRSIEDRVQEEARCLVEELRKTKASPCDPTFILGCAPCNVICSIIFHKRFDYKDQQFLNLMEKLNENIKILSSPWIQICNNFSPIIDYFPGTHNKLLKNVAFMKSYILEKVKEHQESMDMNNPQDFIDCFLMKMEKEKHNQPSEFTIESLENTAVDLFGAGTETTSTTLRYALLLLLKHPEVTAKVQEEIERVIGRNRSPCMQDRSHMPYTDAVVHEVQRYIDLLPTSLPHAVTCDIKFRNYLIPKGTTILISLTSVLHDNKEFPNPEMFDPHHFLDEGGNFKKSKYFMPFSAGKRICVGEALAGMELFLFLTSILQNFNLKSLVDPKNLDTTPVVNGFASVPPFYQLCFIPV
Summary of the method: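 CYP2C9 activity was measured with a P450-Glo proluciferin substrate. Enzyme–substrate mix was held with compound for 10 min at room temperature, then NADPH regeneration solution was added for 1 h at 37C. Luciferin product was read as luminescence.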

[8] = target: Cytochrome P450 1A2 (Homo sapiens) (UniProt P05177); assay: Cytochrome P450 Family 1 Subfamily A Member 2 (CYP1A2) small molecule antagonists: luciferase reporter qHTS assay (AID 1671199); also: nearly all actives have a fitted effect of over 50% in size; also: potency is read from the fitted curve at half-maximal effect; as to activity change, negative = inhibition: series mostly up to about 120 µM
Chain of Cytochrome P450 1A2 (Homo sapiens) (P05177 whole entry, looked up): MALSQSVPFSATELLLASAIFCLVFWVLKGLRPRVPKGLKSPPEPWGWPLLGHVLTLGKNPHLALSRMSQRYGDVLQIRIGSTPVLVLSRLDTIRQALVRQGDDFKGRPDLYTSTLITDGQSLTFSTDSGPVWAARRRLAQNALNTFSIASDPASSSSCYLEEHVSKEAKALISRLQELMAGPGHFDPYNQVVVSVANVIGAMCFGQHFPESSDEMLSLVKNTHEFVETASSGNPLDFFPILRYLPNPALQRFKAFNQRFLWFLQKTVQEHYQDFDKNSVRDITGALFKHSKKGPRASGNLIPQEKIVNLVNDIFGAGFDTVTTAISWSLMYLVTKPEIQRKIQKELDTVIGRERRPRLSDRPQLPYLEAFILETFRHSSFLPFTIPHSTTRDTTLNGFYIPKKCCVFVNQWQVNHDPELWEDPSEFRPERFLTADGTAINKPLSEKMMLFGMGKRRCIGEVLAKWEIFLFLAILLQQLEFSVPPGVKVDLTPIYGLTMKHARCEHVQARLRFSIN
Summary of the method: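 Read-out is luminescence from luciferin detection reagent (20 min) proportional to CYP1A2 activity; compounds in DMSO preincubated 10 min with enzyme and proluciferin substrate, then NADPH regeneration solution, 1 h, room temperature.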

[9] = target: Voltage-gated inwardly rectifying potassium channel KCNH2 (Homo sapiens) (UniProt Q12809); assay: Human Ether-a-go-go-Related Gene (hERG) channel small molecule antagonists: fluorescence cell-based qHTS assay (AID 1671200); also: nearly all actives have a fitted effect of over 50% in size; also: potency is read from the fitted curve at half-maximal effect; as to activity change, negative = inhibition: series mostly up to about 77 µM
Chain of Voltage-gated inwardly rectifying potassium channel KCNH2 (Homo sapiens) (Q12809 whole entry, looked up): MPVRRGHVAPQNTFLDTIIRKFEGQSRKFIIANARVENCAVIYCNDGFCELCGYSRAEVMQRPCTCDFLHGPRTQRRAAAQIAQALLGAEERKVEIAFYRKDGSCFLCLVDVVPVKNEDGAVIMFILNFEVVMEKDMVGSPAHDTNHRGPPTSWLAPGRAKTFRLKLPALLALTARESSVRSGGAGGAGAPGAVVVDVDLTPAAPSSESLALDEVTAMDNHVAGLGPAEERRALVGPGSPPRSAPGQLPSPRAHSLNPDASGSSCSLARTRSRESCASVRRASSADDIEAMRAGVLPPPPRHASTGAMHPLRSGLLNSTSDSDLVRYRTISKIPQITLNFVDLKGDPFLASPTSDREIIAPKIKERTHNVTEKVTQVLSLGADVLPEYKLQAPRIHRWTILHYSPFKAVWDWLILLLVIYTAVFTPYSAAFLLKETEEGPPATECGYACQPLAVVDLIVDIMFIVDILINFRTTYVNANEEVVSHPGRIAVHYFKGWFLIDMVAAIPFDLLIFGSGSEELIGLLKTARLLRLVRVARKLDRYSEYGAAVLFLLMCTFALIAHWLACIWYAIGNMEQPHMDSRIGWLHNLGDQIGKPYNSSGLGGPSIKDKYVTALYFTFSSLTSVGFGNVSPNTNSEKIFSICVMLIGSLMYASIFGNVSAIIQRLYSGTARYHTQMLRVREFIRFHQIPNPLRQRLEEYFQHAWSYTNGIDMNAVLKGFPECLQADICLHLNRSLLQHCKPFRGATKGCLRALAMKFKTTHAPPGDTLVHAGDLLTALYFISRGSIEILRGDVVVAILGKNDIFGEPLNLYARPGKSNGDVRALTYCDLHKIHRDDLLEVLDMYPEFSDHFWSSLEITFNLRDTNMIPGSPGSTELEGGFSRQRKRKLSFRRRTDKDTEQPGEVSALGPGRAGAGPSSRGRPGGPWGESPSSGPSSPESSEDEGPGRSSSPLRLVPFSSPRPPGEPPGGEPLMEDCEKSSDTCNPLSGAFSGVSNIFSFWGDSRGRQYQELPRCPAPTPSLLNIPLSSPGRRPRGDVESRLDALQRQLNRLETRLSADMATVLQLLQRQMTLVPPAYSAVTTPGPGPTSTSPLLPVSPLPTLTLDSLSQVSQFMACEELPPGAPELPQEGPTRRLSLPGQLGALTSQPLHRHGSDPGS
Summary of the method: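 Thallium flux as potassium surrogate: FluxOR II dye loaded 1 h at room temperature into hERG-expressing U2OS cells, then stimulus buffer added after 10 min. Kinetic 480 nm excitation/540 nm emission read, 2 min.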

[10] = target: Cytochrome P450 3A4 (Homo sapiens) (UniProt P08684); assay: Cytochrome P450 Family 3 Subfamily A Member 4 (CYP3A4) small molecule antagonists: luciferase reporter qHTS assay (AID 1671201); also: nearly all actives have a fitted effect of over 50% in size; also: potency is read from the fitted curve at half-maximal effect; as to activity change, negative = inhibition: series mostly up to about 120 µM
Chain of Cytochrome P450 3A4 (Homo sapiens) (P08684 whole entry, looked up): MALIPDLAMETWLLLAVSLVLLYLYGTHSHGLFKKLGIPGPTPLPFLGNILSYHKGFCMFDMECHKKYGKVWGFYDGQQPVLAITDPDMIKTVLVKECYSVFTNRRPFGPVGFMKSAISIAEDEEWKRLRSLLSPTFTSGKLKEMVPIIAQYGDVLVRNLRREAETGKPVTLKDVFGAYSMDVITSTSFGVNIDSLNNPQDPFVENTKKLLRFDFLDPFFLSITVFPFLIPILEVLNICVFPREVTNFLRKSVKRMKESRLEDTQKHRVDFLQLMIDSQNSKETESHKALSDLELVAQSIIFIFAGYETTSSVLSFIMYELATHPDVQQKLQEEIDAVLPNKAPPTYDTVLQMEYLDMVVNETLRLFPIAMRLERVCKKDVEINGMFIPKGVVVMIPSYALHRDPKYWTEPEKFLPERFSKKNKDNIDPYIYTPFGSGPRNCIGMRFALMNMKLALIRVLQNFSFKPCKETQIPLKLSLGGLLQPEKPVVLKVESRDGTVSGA
Summary of the method: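 Recombinant human CYP3A4 converts a proluciferin substrate to luciferin over 1 h at room temperature after NADPH regeneration solution is added (compound preincubated 10 min); detection reagent stops reaction, luminescence read 20 min later as relative units.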

[11] = target: Cytochrome P450 2D6 (Homo sapiens) (UniProt P10635); assay: Cytochrome P450 Family 2 Subfamily D Member 6 (CYP2D6) small molecule antagonists: luciferase reporter qHTS assay (AID 1671196); also: nearly all actives have a fitted effect of over 50% in size; also: potency is read from the fitted curve at half-maximal effect; as to activity change, negative = inhibition: series mostly up to about 120 µM
Chain of Cytochrome P450 2D6 (Homo sapiens) (P10635 whole entry, looked up): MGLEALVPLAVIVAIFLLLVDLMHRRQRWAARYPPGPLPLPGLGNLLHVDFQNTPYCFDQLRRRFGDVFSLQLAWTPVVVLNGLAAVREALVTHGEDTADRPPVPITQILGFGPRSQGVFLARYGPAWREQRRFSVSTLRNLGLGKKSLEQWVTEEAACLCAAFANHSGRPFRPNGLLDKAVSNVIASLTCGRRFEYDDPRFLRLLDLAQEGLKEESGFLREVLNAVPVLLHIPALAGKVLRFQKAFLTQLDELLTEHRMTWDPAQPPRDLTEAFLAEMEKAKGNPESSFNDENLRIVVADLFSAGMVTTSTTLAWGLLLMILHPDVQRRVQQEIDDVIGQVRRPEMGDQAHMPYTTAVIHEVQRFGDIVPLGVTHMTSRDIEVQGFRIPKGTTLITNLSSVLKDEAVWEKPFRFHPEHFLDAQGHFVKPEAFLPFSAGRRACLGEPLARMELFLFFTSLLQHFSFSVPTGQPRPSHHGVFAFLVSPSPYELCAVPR
Summary of the method: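 Chemicals tested for interference with CYP2D6 activity; proluciferin substrate, NADPH regeneration, 1 h at room temperature, luminescent detection.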

[12] = target: Nuclear receptor subfamily 1 group I member 2 (Rattus norvegicus) (UniProt Q9R1A7); assay: Rat pregnane X receptor (rPXR) activation by small molecules, qHTS assay (AID 1346983); details: rPXR luciferase reporter cells, One-Glo luminescence, 24 h; max activation: active compounds read high; also: nearly all actives have a fitted effect of over 20% in size
Chain of Nuclear receptor subfamily 1 group I member 2 (Rattus norvegicus) (Q9R1A7 whole entry, looked up): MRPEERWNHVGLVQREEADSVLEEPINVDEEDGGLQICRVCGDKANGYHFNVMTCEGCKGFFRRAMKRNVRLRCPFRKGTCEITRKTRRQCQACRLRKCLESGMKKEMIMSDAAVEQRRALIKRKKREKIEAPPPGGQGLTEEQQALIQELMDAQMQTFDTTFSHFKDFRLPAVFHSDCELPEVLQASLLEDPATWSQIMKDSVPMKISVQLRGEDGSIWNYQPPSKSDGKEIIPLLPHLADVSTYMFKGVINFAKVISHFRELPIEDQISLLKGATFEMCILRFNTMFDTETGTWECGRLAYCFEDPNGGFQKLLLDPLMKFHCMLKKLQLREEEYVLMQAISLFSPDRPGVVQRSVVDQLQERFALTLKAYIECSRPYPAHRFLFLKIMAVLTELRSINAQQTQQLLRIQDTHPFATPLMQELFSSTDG
Summary of the method: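 Cell-based rPXR luciferase reporter assay, 2,000 cells per well, rested 5hr at 37 C before compound addition in DMSO, then 24 hr at 37 C. One-Glo reagent was added and luminescence read after 30 min at room temperature.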

[13] = target: Nuclear receptor subfamily 1 group I member 2 (Homo sapiens) (UniProt O75469); assay: CYP3A4 induction through human pregnane X receptor (PXR) by small molecules, qHTS assay (AID 1346984); also: nearly all actives have a fitted effect of over 40% in size
Summary of the method: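 After 24 h at 37C with compound, DPX-2 cells (HepG2, co-transfected PXR response element and CYP3A4 promoter-luciferase) got 3uM final P450-Glo Luciferin-IPA for 3 h; One-Glo luminescence followed.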

[14] = target: Nuclear receptor subfamily 1 group I member 2 (Homo sapiens) (UniProt O75469); assay: Human pregnane X receptor (PXR) activation by small molecules, qHTS assay (AID 1346985); also: nearly all actives have a fitted effect of over 40% in size
Summary of the method: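 DPX-2 cells (HepG2 co-transfected with a PXR response element and a CYP3A4-promoter luciferase construct) were seeded at 2,000 per well, rested 5 hr at 37C, then exposed to DMSO-dissolved compounds for 24 hr. Activation was read as luciferase luminescence.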
% is scaled to controls: 0 for no effect and ±100 for the full control effect.

CCCCC(CC)COC(=O)COc1cc(Cl)c(Cl)cc1Cl (centres undefined)
active: Potency [6] 7.1 µM | Potency [7] 8.94 µM | Potency [8] 15.9 µM | Potency [10] 6.33 µM
inactive: Potency [1] | Potency [2] | outcome [3] | Potency [4] | Potency [5] | Potency [9]

ICCc1ccccc1
active: Potency [5] 59.9 µM | Potency [6] 78 µM
inactive: Potency [1] | Potency [2] | outcome [3] | Potency [4] | Potency [9] | Potency [10]

CCCCNc1ccc(C(=O)OCCN(CC)CC)cc1
inactive: Potency [1] | Potency [2] | outcome [3] | Potency [4] | Potency [6] | Potency [10]
active: Potency [11] 3.89 µM

NC(=O)Cc1cccc(C(=O)c2ccccc2)c1N
active: Potency [6] 34.7 µM | Potency [8] 15.5 µM
inactive: Potency [1] | Potency [2] | outcome [3] | Potency [4] | Potency [5] | Potency [7] | Potency [9] | Potency [10]

O=C1CCN(c2ccccc2)N1
inactive: Potency [1] | Potency [2] | outcome [3] | Potency [4] | Potency [9]
active: Potency [11] 35.7 µM | Potency [6] 80 µM | Potency [7] 8 µM | Potency [8] 35.7 µM | Potency [10] 35.7 µM

NNS(=O)(=O)c1ccc(Oc2ccc(S(=O)(=O)NN)cc2)cc1
active: Potency [6] 10 µM | Potency [7] 5.03 µM
inactive: Potency [1] | Potency [2] | outcome [3] | Potency [4] | Potency [11] | Potency [8] | Potency [9] | Potency [10]

Cc1cc(S(=O)(=O)O)c(N)cc1Cl
inactive: Potency [1] | Potency [2] | outcome [3] | Potency [4] | Potency [5] | Potency [9] | Potency [10]
active: Potency [6] 80.5 µM | Potency [7] 28.6 µM

CC1(O)CSC(C)(O)CS1 (centres undefined)
inactive: Potency [1] | Potency [2] | outcome [3] | Potency [4] | Potency [5] | Potency [11] | Potency [9]
active: Potency [8] 39.9 µM

CCOC(=O)NCCC[Si](OCC)(OCC)OCC
inactive: Potency [1] | Potency [2] | outcome [3] | Potency [4] | Potency [5] | Potency [6] | Potency [8] | Potency [9]
active: Potency [10] 39.9 µM

COc1nc(C)nc(NC(=O)NS(=O)(=O)c2ccccc2OCCCl)n1
active: Potency [8] 35.4 µM
inactive: Potency [1] | Potency [2] | outcome [3] | Potency [4] | Potency [5] | Potency [6] | Potency [7] | Potency [9]

CNCCC(Oc1ccccc1OC)c1ccccc1 (centres undefined)
active: Potency [11] 0.977 µM | Potency [9] 8.49 µM
inactive: Potency [1] | Potency [2] | outcome [3] | Potency [4] | Potency [6] | Potency [7]

O=C1CCCCCCCCCCC(=O)OCCO1
active: Potency [6] 35.6 µM | Potency [8] 22.4 µM | Potency [10] 31.7 µM
inactive: Potency [1] | Potency [2] | outcome [3] | Potency [4] | Potency [5] | Potency [9]

CCCOCCC
inactive: Potency [1] | Potency [2] | outcome [3] | Potency [4] | Potency [5] | Potency [6] | Potency [8] | Potency [9] | Potency [10]

O=Cc1ccc(F)c(Br)c1
inactive: Potency [1] | Potency [2] | outcome [3] | Potency [4] | Potency [5] | Potency [6] | Potency [7] | Potency [9] | Potency [10]

O=C1CCCc2ccccc21
active: Potency [5] 39 µM | Potency [8] 36 µM
inactive: Potency [1] | Potency [2] | outcome [3] | Potency [4] | Potency [6] | Potency [7] | Potency [9] | Potency [10]

CC1=C2[C@H](/C=C(\C)C(=O)O)CC[C@@H](C)[C@H]2CC1
inactive: Potency [1] | Potency [2] | outcome [3] | Potency [4] | Potency [9] | Potency [10]
active: Potency [5] 56.5 µM | Potency [6] 73.7 µM | Potency [7] 65.6 µM | Potency [8] 65.6 µM

C/C(=N\O)[C@@H](C)NCC(C)(C)CN[C@H](C)/C(C)=N/O
inactive: Potency [1] | Potency [2] | outcome [3] | Potency [4] | Potency [5] | Potency [6] | Potency [7] | Potency [8] | Potency [9]

CN1C(=O)CC(c2ccccc2)C1=O (centres undefined)
inactive: Potency [1] | Potency [2] | outcome [3] | Potency [4] | max activation [12] -2.73% | Potency [6] | Potency [8] | Potency [9]

C=CCCCCCCCCO
active: Potency [8] 39.9 µM
inactive: Potency [1] | Potency [2] | outcome [3] | Potency [4] | Potency [5] | Potency [6] | Potency [9] | Potency [10]

O=C1CCC(C2CCCCC2)CC1
inactive: Potency [1] | Potency [2] | outcome [3] | Potency [4] | Potency [11] | Potency [9]

CC1(C)C(=O)N(Cl)C(=O)N1Br
inactive: Potency [1] | Potency [2] | outcome [3] | Potency [5] | Potency [11] | Potency [8] | Potency [9]

C[C@@H]1CN(c2c(F)c(F)c3c(=O)c(C(=O)O)cn(C4CC4)c3c2F)C[C@H](C)N1
inactive: caspase activation [1] -1.23% [at 19 µM] | activity change, negative = cytotoxicity [2] 0.544% [at 19 µM] | caspase-3/7 activation [3] 0.203% [at 19 µM] | activation [5] -4.26% [at 19 µM] | max activation [12] -2.98% | Potency [13] | Potency [14] | activity change, negative = inhibition [11] -28.8% [at 23.6 µM] | activity change, negative = inhibition [6] 5.04% [at 23.6 µM] | Potency [7] | Potency [8] | activity change, negative = inhibition [9] 7.01% [at 15.8 µM] | activity change, negative = inhibition [10] 9.32% [at 23.6 µM]

CCOC(=O)[C@H](CCc1ccccc1)N[C@@H](C)C(=O)N1Cc2cc(OC)c(OC)cc2C[C@H]1C(=O)O
active: Potency [7] 15.5 µM
inactive: Potency [1] | Potency [2] | outcome [3] | Potency [5] | max activation [12] -0.0593% | Potency [13] | Potency [8] | Potency [9]

CN(C)CCOc1ccccc1Cc1ccccc1
active: Potency [9] 7.56 µM
inactive: Potency [1] | Potency [2] | outcome [3] | Potency [5] | Potency [11] | Potency [7] | Potency [10]
